According to the supplement of paper PMC3334620:
Over roughly 33,000 sequences, “E-score (-0.5 to 0.5)” has its median near -0.043; the highest 2% begin near 0.37. Shown is part of a subset that was picked to be rich in the highest values.

The sequences below were run against T1, Upc2 (UniProt Q12151) (assay: PBM E-score (8-mer binding enrichment) (E-score (-0.5 to 0.5)); higher = stronger / more preferred TF binding). Conditions: protein concentration: 200 nM; construct: GST-full length.
T1 sequence: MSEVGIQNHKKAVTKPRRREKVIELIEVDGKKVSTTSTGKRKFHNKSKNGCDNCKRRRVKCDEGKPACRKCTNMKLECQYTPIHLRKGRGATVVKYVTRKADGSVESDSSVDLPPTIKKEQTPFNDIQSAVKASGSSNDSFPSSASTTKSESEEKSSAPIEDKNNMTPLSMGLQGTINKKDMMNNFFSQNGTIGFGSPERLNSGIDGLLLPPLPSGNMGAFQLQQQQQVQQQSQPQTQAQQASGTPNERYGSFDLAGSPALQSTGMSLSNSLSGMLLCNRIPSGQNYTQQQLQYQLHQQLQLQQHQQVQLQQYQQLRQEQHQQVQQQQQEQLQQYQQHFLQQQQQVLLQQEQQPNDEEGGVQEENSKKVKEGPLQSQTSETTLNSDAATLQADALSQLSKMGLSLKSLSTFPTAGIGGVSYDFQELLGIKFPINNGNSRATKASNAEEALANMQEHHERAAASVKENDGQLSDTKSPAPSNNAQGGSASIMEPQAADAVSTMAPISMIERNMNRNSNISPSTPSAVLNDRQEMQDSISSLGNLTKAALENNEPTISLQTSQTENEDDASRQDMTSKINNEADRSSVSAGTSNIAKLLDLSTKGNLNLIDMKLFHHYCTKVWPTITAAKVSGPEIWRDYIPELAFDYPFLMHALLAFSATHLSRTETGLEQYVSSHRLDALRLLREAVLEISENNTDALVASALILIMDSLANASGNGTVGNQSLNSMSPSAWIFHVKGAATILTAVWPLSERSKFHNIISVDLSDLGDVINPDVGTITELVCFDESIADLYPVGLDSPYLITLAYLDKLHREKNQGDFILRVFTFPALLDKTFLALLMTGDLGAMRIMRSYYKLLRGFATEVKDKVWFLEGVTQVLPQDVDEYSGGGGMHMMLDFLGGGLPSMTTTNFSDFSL
Description: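 Universal 'all 10-mer' protein binding microarrays (Agilent AMADID 015681) probed with GST-tagged S. cerevisiae TFs (full-length or DBD) made by in vitro transcription/translation (PURExpress), about 100-200 nM. Bound TF was detected with fluorescent anti-GST. Each ungapped 8-mer (which stands for itself and its reverse complement) is scored by the PBM enrichment score (E-score), a modified Wilcoxon-Mann-Whitney statistic from -0.5 to +0.5, computed with the Universal PBM Analysis Suite. Scale: above 0.35 generally sequence-specific binding.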

Sequence	PBM E-score
ATATATAA	0.141
AGAAGAAG	-0.0336
AACGGTTC	0.166
CTACGGTC	0.109
ACGACGTG	0.351
AGTCTCTA	-0.0101
GTTAGCCA	-0.0759
AACGACAG	0.419
CAACGAGC	0.286
CAGGAACG	0.396
GTCGCTGA	-0.0513
ACCCGTAC	0.354
TCAAACAA	-0.0805
CCGAAGGA	-0.0603
ATCTGTTC	0.0527
CCGTAACA	0.22
GGAACGCC	0.013
GACGAGAA	0.0864
ATGCTTAC	-0.0957
CTCCGTAC	0.376
GAGCACAA	-0.0319
ATTTGCGC	0.024
CTAATTCA	-0.0938
GCGAGTTA	0.116
GCATACGC	0.296

Sequence	PBM E-score
CTTAGCGC	0.126
TCCGTAAA	0.357
AAGTCGTG	-0.0736
ATTGGGAC	-0.218
CGATACGC	0.267
ACTGAACT	-0.0256
ACCGTCGC	0.233
CAACGAAG	0.235
CTACGATC	0.288
GAGTGAGA	-0.214
CATGAGTC	-0.0488
ACTTGGCC	-0.0135
CCATTCTA	-0.068
ACAATCCA	-0.0823
AGTATAGA	0.137
CGTATGCA	0.377
AGATAAAG	-0.0496
ACATGCGA	0.128
CGACTGAA	0.184
TAGAACGA	0.383
ATTTGCAA	0.0573
AATGGGCA	-0.00586
GATGAAAA	0.0354
CACGAATA	0.175
CATAGTAC	0.0276

Sequence	PBM E-score
GCAAACAA	0.00753
CTTCGTCA	-0.0302
CCCGTATA	0.479
AGGATAGG	-0.0689
GTACGATA	0.445
ATACGAGA	0.482
GCTCTTAA	0.108
CCGGGCTA	-0.18
ACTTCTGA	-0.307
CATACGAG	0.486
GGTAAAGA	0.0863
AATACGAG	0.457
AACACTGA	0.0163
CACGGCTC	-0.128
GACGTACA	0.305
AGAGCGTA	0.223
TAACTGAA	-0.0941
ATTTGCTG	0.0559
CACGACAG	0.0499
GAAGAAGC	-0.195
TGTATCAA	-0.0549
CACAAACA	-0.0461
AGGTGAAT	-0.0674
GCATCGAA	0.00261
ACGAAACC	0.267

Sequence	PBM E-score
ATTGTACC	0.115
CGTATCAC	0.364
ACGAGTAC	0.419
GACGTAGC	0.0263
CCTCCTCC	-0.105
GTGAACTA	0.142
AACGAAGC	0.408
CTCAGCTC	-0.114
AGGAGGCG	-0.326
GTCGTTAA	0.465
CAGTGCTA	-0.0362
GACCAAGC	-0.234
CTTAACGC	0.17
CACGTATG	0.236
TAATACCA	-0.0667
GGACGATA	-0.181
CCTTGGAC	-0.0581
GGCTCGTA	0.472
ATTAACGA	0.424
AGCGACTA	0.154
GAGTACAA	-0.0557
ACGTTTCA	0.116
GTAACGAC	0.326
AAACGAAA	0.46
ACCGTCGT	0.394

Sequence	PBM E-score
TATACGGA	0.47
GCGTACCA	0.215
TACCATGA	-0.108
GGTGTCAA	-0.169
GGTGACTA	-0.0935
ACTGAGAT	-0.184
CCGCTTCA	-0.0583
ACACGAGT	0.162
ACCGACGT	0.238
CGCTGGGA	-0.0151
ACCGCTTC	-0.203
CGTTCCGC	0.385
AGTCGTAC	0.452
CGTTAACG	0.422
TACGACTA	0.437
AACGAGGT	0.448
CACAAACG	0.387
TCGTAAAA	0.481
ACACGACC	0.154
ATCTACGA	0.313
GGCGTACA	0.269
ATTCTGTA	0.0418
ACGTAAGA	0.146
ATTTACGG	0.297
ATTTACGC	0.154

Sequence	PBM E-score
CAACGAGG	0.278
CGTTTGAC	0.363
TAGTTGGA	-0.109
GGGTCGGA	0.0691
CCATGCCG	-0.135
AGTATCAG	-0.235
ATCGAGAG	0.0513
AGAGATGA	-0.204
ATAAACTG	-0.0103
ATATCTAG	-0.0547
AGTCCAAT	-0.149
CCTTAACG	0.38
CATCGTTC	0.416
CAACGGGG	-0.0318
GGCTGTGA	-0.125
GACGTTAA	0.154
CAAACCCA	0.0481
CCACGAAA	-0.0902
AACTATGC	0.051
ACGATACG	0.391
ACTCGTGC	0.0738
ACCGTAAC	0.27
CCGCTTAA	0.268
CACGATGC	0.0841
CACTCGTA	0.455

Sequence	PBM E-score
GAGTAACC	0.101
GCGCTTAA	0.173
ACGTACGA	0.431
GGCAATCA	-0.196
AGCGACCT	0.132
CGGATACG	0.408
AAACGAAT	0.451
ATTTATAC	0.41
GGAACGAC	0.453
CGGAGAAA	0.158
CGCGTAAG	0.205
AGCAAGAG	-0.203
TCAGACAA	-0.17
ACGATCGC	0.352
ATGGTACG	0.388
CATCGTAC	0.454
CTAAGAGA	-0.0721
GCTTACAA	-0.0171
ACATAGTG	-0.128
CGGGTATC	0.135
AAATCGTC	0.14
CATACGCC	0.307
